S1P1 agonist: activates the human S1P1 receptor. hit rate 1.5% among 16,000. AID 1044, 2008. activation, % at 4.5 µM. Sphingosine 1-phosphate receptor 1 (Homo sapiens), P21453. S1P1 agonist cell-based reporter assay; in the data active means activation above about 80%
NOTCH ag: agonists of NOTCH signaling | NOTCH signaling luciferase reporter cells, luminescence | activation, % at 2.5 µM | hit rate 0.4% among 15,000 | AID 434982, 2010; in the data active means activation above about 2.2%
TLR4 MyD88 blk: inhibitors of human TLR4-MyD88 binding. Toll-like receptor 4 (Homo sapiens), O00206. Cell-based TLR4-MyD88 binding inhibition assay. inhibition, % at 10 µM. hit rate 0.06% among 16,000. AID 811, 2007; in the data active means inhibition above about 45%
OPRK1 antag MB: antagonists of human kappa opioid receptor OPRK1, Maybridge library; Kappa-type opioid receptor (Homo sapiens), P41145; OPRK1 cells, antagonist mode, fluorescence readout; inhibition, % at 9 µM; hit rate 0.4% among 16,000; AID 652031, 2013; in the data active means inhibition above about 50%
* = called active by the depositor. Only some compounds are listed: those with a hit (about 2.2% of all), similar ones and a draw of the others.

SMILES	S1P1 agonist	NOTCH ag	TLR4 MyD88 blk	OPRK1 antag MB
O=c1[nH]c(=S)[nH]c(O)c1/C=C1\C=CC=N1	2.1	-1.0	-7.1	37.1
O=[N+]([O-])c1ccc(CS(=O)(=O)C(Cl)(Cl)Cl)o1	95.5*	-0.6	-2.8	5.0

Source: PubChem BioAssay (The Scripps Research Institute Molecular Screening Center)
